An excerpt weighted towards active compounds, which were near 11% of everything screened.
ALDH1A1 block: inhibitors of human aldehyde dehydrogenase 1A1; Purified ALDH1A1, NADH fluorescence, propionaldehyde substrate; Potency, µM (series often up to 75.3 µM), usual class: inhibitors; 7.3% of 220,000 active
PNC assembly inh: blocks assembly of the perinucleolar compartment; PC3M PTB-GFP, PNC prevalence imaging, 16 h; stronger effect = lower value; activity change (PNC), negative = inhibition, % at 10 µM; 3.1% of 140,000 active;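 active means readout at or below -70, meaning at least 70% loss of cells showing the perinucleolar compartment, a nuclear body marking cancer cells; inconclusive means readout between -30 and a set limit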
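Read-out is percentage of cells bearing a perinucleolar compartment, from automated 20x imaging of fixed, Hoechst-stained PC3M PTB-GFP cells. Cells were seeded 4 h, then exposed 16 h to compound (23 nl of library stock) in duplicate plates.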
HPGD block: blocks human HPGD enzyme activity | P15428 | purified HPGD, NADH fluorescence kinetic, PGE2 substrate | Potency, µM, actives largely listed as inhibitors | 4.3% of 150,000 active
Target sequence (P15428 whole entry, looked up): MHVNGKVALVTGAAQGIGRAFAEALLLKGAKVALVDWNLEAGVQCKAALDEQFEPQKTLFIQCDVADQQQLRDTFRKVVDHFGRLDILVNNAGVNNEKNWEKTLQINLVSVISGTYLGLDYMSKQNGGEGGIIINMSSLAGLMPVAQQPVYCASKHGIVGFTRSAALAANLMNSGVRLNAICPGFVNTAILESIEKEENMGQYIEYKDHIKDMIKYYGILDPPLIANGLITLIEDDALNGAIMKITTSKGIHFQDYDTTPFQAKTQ
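20 nM HPGD preincubated 15 min at room temperature with compound in 50 mM Tris-HCl pH 8, 0.01% Tween 20. Started with 1 mM NAD+ and 30 uM prostaglandin E2; NADH fluorescence (360/450 nm) read 5 times over 30-s intervals, last minus first.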
Hits are given with their value; n = inactive; u = inconclusive; x = no result shown; [ ] = remark or other dose. Unless noted, the call rests on the fitted dose curve; in most records, active means well fitted inhibition curve with a large enough effect (not every such curve was filed as active); inconclusive means small, poorly fitted or top-dose-only effect, or another doubt; inactive means no such curve, though single readings can be large or run the other way.

SMILES | ALDH1A1 block | PNC assembly inh | HPGD block
CC(C)CNC(=S)NC1CCCC1 | n | n | n
Cc1ccc(Nc2nnc(SCc3nc4ccccc4c(=O)[nH]3)s2)cc1 | n | x | x
COC(=O)[C@@H]1CC[C@H](C)[C@@H](c2ccc(C)cc2)N1C(=O)c1ccc(/C=N\OC[C@@H](C)[C@H](OCc2ccccc2)C(C)C)cc1 | n[13.5 µM] | x | x
CCc1nnc(NS(=O)(=O)c2ccc(NC(=S)NC(=O)c3ccc(OC)cc3)cc2)s1 | 18µM | n | u
O=C(NNC(=O)c1ccccc1-n1cccc1)c1ccc(Cl)cc1Cl | n | n | n
CC(=O)Nc1ccc(S(=O)(=O)Nc2nnc(CC(C)(C)C)s2)cc1 | n | x | x
COc1cc(/C=N/NC(=O)C(=O)NCc2cccnc2)cc(OC)c1OC | n | n | n
C=CCN1C(=O)/C(=C/c2ccc(O)c(OC)c2)S/C1=N/c1nccs1 | 1µM | n | n
O=c1cc(O)c2c(=O)n(-c3ccccc3)c3c(c2o1)CCCCC3 | n | n | n
C[N+](C)(C)CCN(Cc1cccs1)c1ccccn1 | n[13.5 µM] | x | n
Cc1ccc(NC(=O)c2cccc(S(=O)(=O)N(C)c3ccccc3)c2)cc1S(=O)(=O)N1CCOCC1 | n | n | n
CCOC(=O)c1[nH]c(C)c(/C=N/O)c1C | n | -115 | u
Cc1ccc2occ(/C=N/NC(N)=S)c(=O)c2c1 | u | n | n
O=C(OCc1nnc(-c2ccc(Br)cc2)o1)c1cncc(Br)c1 | n | x | x
CCc1ccccc1NC(=O)CC1SCCNC1=O (stereo not drawn) | n | x | x
CCc1nnc(NC(=O)CSc2nnnn2C)s1 | n | n | u
CCOC(=O)c1sc2ncn(/N=C/c3cccnc3)c(=O)c2c1C | 0.071µM | n | n
COc1cccc(C(c2nnnn2CC2CCCO2)N2CCN(C(=O)c3ccco3)CC2)c1OC (stereo not drawn) | n | x | x
CCCN=Cc1sc2ccc(OCC)cc2c1O | u | n | u
Nc1nc2c([nH]c(=O)n2C2OC(CO)C(O)C2O)c(=O)[nH]1 (stereo not drawn) | n | x | n
Cc1cccn2c(=O)c(C=O)c(N3CCCCCC3)nc12 | 11.2µM | n | n
Cc1ccnc(NC(c2ccsc2)c2ccc3ccc(C)nc3c2O)c1 (stereo not drawn) | 25.1µM | x | x
COc1cc2c(cc1OC)C(c1cc3ccccc3oc1=O)=NC(C)(C)C2 | n | n | u
CN(C)c1ccc(N/C=C/C(=O)c2ccco2)cc1 | 28.2µM | u | 35.5µM
OC(CCN1CCCCC1)(c1ccccc1)C1CCCCC1 (stereo not drawn) | n | n | n
SMILES | ALDH1A1 block | PNC assembly inh | HPGD block
C[C@H]1[C@H]2CC[C@H]3C4CC=C5C[C@@H](N(C)C)CC[C@]5(C)C4CC[C@]23CN1C (stereo partly drawn) | n | x | n
Cn1c(=O)c(-c2cccs2)nc2cnc(Oc3ccccc3)nc21 | u | x | n
CC1CC1c1ccc(/C=C(\C#N)C(=O)Nc2ccccc2Cl)o1 (stereo not drawn) | u | n | n
O=C(CN(Cc1ccccc1F)C(=O)c1ccco1)NCc1ccc(F)cc1 | u | n | n
CN(C(=S)NC(=O)CCCOc1ccc(Cl)cc1Cl)c1ccccc1 | 18µM | n | 11µM
Cc1cccc(C)c1[N+](=O)[O-] | u | x | n
CCCCSc1nc2c(c(=O)[nH]c(=O)n2C)n1CCc1ccccc1 | 2.5µM | n | n
O=C(CCCc1nc2ccccc2s1)Nc1ccccc1 | n | x | x
CCCCCCC(C)NC(=S)Nc1cc(S(=O)(=O)N(C)C)ccc1C (stereo not drawn) | u | u | n
Cn1nc(CC(=O)Nc2ncc(Br)s2)c2ccccc2c1=O | n | -119 | n
CCc1ccc(NC(=O)CC2C(=O)Nc3c2c(=O)n(C)c(=O)n3C)cc1 (stereo not drawn) | 100µM | n | n
CO[C@H]1OC[C@@]2(C)[C@@H]3C4=C(CN2C(=O)OC(C)(C)C)[C@H](C)[C@H](CO)[C@H](CO)[C@H]4CC[C@H]13 | n | x | n
Cc1cccc(NC(=O)NC(C)C(c2ccccc2)N2CCN(C)CC2)c1 (stereo not drawn) | n | x | x
COc1ccc(CCNC(=O)CSc2ccsc2[N+](=O)[O-])c(OC)c1 | 14µM | x | x
Cc1ccc(S(C)(=O)=O)cc1S(=O)(=O)Nc1ccccc1 | n | n | n
CCOC(=O)CNC(=O)N1CCCC(C(=O)c2ccccc2SC)C1 (stereo not drawn) | n | x | x
CCN(CC)S(=O)(=O)c1ccc(N2CCOCC2)c(NC(=O)c2c3c(nc4ccccc24)CCC3)c1 | 6.3µM | n | n
CCOC(=O)C1=C(C)NC(=S)NC1c1ccc(C)s1 (stereo not drawn) | 2.5µM | x | x
Cc1ccc(Nc2c(-c3ccc(N4CCOCC4)cc3)nc3ncccn23)cc1 | u | n | n
O=C(COC(=O)c1cc[n+]([O-])cc1)Nc1ccc([N+](=O)[O-])cc1Cl | n | x | x
CC1CCCCN1CC(=O)Nc1ccc(N2CCCCCC2)cc1 (stereo not drawn) | 20µM | x | x
CCN(CC)c1ccc(C=N/C(C#N)=C(\N)C#N)cc1 | 11.2µM | n | n
Cc1ccc(NCC(=O)Nc2cccc(S(=O)(=O)N(C)C)c2)c(Cl)c1 | n | u | n
